Laboratory results reported in PubChem BioAssay (NCATS).
Where “and” joins values, the source holds several entries; their conditions need not be identical. Identical values can stand only once. Results filed as inconclusive are left out. Where a call stands in place of a potency, no number is given. Calls of active or inactive are those of the source. Unless noted, calls follow the shape of the full dose curve.

How the values were obtained:
[1] = target: Androgen receptor (Homo sapiens) (UniProt P10275); assay: qHTS assay for small molecule antagonists of androgen receptor signaling (AID 588516; active = well fitted curve in the direction sought with a large enough effect in the signal ratio, with a control signal flat, not every such curve was filed as active; the % refers to the signal ratio)
Method in brief: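 Antagonist mode: inhibition of R1881-stimulated (10 nM final) bla reporter in GeneBLAzer AR HEK 293 cells, 16 h at 37C, compounds titrated. IC50 and efficacy from Hill-equation fits of 405/460–530 nm FRET ratios.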

[2] = target: Glucocorticoid receptor (Homo sapiens) (UniProt P04150); assay: qHTS assay for small molecule agonists of glucocorticoid receptor signaling (AID 588532; active = well fitted curve in the direction sought with a large enough effect in the signal ratio, with a control signal flat; the % refers to the signal ratio); conditions: HeLa MMTV-bla, beta-lactamase ratio, agonist, 18 h; stronger effect = higher value; percent of dexamethasone control, DMSO zero
Method in brief: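 MMTV-bla HeLa beta-lactamase reporter cells in 1% charcoal/dextran FBS medium, compounds up to 92 uM for 18 h at 37 C, CCF4 readout; normalized to 0.1 uM dexamethasone (100%), EC50 and efficacy from Hill fits.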

[3] = target: Vitamin D3 receptor (Homo sapiens) (UniProt P11473); assay: qHTS assay for small molecule agonists of vitamin D receptor signaling (AID 588543)
Method in brief: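 Agonist-mode beta-lactamase reporter: HEK293T VDR-UAS-bla cells in charcoal-stripped 2% FBS, compound series 16 h 37 C, CCF4 2 h RT. EC50 from Hill fit, scaled against DMSO and 50 nM calcitriol control.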

[4] = qHTS assay for small molecule antagonists of retinoid X receptor alpha signaling (AID 588546; active = well fitted inhibition curve with a large enough effect in the signal ratio, with a control signal flat, not every such curve was filed as active; the % refers to the signal ratio; also: potency is read from the fitted curve at half-maximal effect;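 as to max response: cells stimulated with 9-cis-retinoic acid as agonist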); conditions: HEK293T RXRa-UAS-bla, beta-lactamase ratio, antagonist mode; measured here: W530 green channel, cytotoxicity proxy
Method in brief: (§1)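 Beta-lactamase reporter inhibition, read as CCF4 fluorescence ratio (ex 405, em 460/530 nm) after 2 h at RT. HEK293T UAS-bla cells, 2500/well, were stimulated with 9-cis-RA at 500 or 100 nM final alongside test compound for 18 h at 37 C.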

[5] = target: Retinoic acid receptor RXR-alpha (Homo sapiens) (UniProt P19793); assay: as above; conditions: HEK293T RXRa-UAS-bla, beta-lactamase ratio, antagonist mode
Method in brief: as §1

[6] = target: Bile acid receptor (Homo sapiens) (UniProt Q96RI1); assay: qHTS assay for small molecule antagonists of farnesoid X receptor signaling (AID 588526)
Method in brief: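 Antagonist mode: titrated compounds tested against chenodeoxycholic acid stimulation (normalized to 50 uM CDCA and DMSO) in GeneBLAzer HEK293T cells for 16 h. Beta-lactamase read by CCF4 fluorescence; IC50 from Hill fits.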

[7] = qHTS assay for small molecule antagonists of peroxisome proliferator-activated receptor delta signaling (AID 588535; active = well fitted inhibition curve with a large enough effect in the signal ratio, with a control signal flat, not every such curve was filed as active; the % refers to the signal ratio;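 as to max response: cells co-treated with a PPAR-delta agonist as stimulator during compound exposure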); conditions: HEK293T PPARd-UAS-bla, beta-lactamase FRET ratio, 18 h; 460 nm channel
Method in brief: (§2)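 Cells were seeded at 4000 per well in assay medium containing 2% charcoal/dextran FBS and held 5 hrs at 37 C. Compounds were then added for 18 hrs. CCF4 substrate was applied for 2 hrs at room temperature before fluorescence reading.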

[8] = target: Peroxisome proliferator-activated receptor delta (Homo sapiens) (UniProt Q03181); assay: as above
Method in brief: as §2

[9] = target: Peroxisome proliferator-activated receptor gamma (Homo sapiens) (UniProt P37231); assay: qHTS assay for small molecule agonists of peroxisome proliferator-activated receptor gamma signaling (AID 588536; active = well fitted curve in the direction sought with a large enough effect in the signal ratio, with a control signal flat, not every such curve was filed as active; the % refers to the signal ratio)
Method in brief: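 Ratiometric blue/green fluorescence (405 nm excitation; 460 and 530 nm emission) from CCF4-loaded HEK293 reporter cells serves as signal. Exposure to test compounds lasts 16 h at 37 C in medium containing 1% charcoal/dextran-treated serum.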

[10] = target: Peroxisome proliferator-activated receptor gamma (Homo sapiens) (UniProt P37231); assay: qHTS assay for small molecule antagonists of peroxisome proliferator-activated receptor gamma signaling (AID 588537; active = well fitted inhibition curve with a large enough effect in the signal ratio, with a control signal flat, not every such curve was filed as active; the % refers to the signal ratio;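 also: reporter cells co-stimulated with 50 nM rosiglitazone agonist during compound treatment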)
Method in brief: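 Step one: plate 3000 HEK293 UAS-bla cells per well in medium with 1% stripped serum and hold 6-6.5 h at 37 C. Step two: add compound and 50 nM agonist for 16 h. Step three: CCF4 loading, fluorescence read.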

[11] = target: Vitamin D3 receptor (Homo sapiens) (UniProt P11473); assay: qHTS assay for small molecule antagonists of vitamin D receptor signaling (AID 588541);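 also: receptor activated by calcitriol during compound treatment; series mostly up to about 77 µM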
Method in brief: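 VDR-UAS-bla HEK293T cells in 2% charcoal-stripped FBS were stimulated with 1-alpha,25-dihydroxyvitamin D3 (3 nM final) plus compound for 16 h at 37 C. The beta-lactamase CCF4 readout was normalized to 50 nM agonist and DMSO, and Hill fits gave IC50.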

[12] = qHTS assay for small molecule agonists of retinoid X receptor alpha signaling (AID 588544); conditions: HEK293T RXRa-UAS-bla, beta-lactamase reporter, 18 h; 530 nm emission
[13] = target: Retinoic acid receptor RXR-alpha (Homo sapiens) (UniProt P19793); assay: as above
[14] = target: Thyroid hormone receptor beta (Homo sapiens) (UniProt P10828); assay: qHTS assay for small molecule agonists of thyroid hormone receptor beta signaling (AID 588545)
Method in brief: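 TR-UAS-bla GripTite HEK 293 cells (2500/well, medium with 2% charcoal/dextran FBS) were treated in agonist mode for 18 h at 37 C, titrated. Beta-lactamase was read by CCF4 ratio after 2 h; normalized to 10 nM T3 (100%) and DMSO, Hill-fitted for EC50 and efficacy.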

[15] = target: Thyroid hormone receptor beta (Homo sapiens) (UniProt P10828); assay: qHTS assay for small molecule antagonists of thyroid hormone receptor beta signaling (AID 588547; active = well fitted inhibition curve with a large enough effect in the signal ratio, with a control signal flat, not every such curve was filed as active; the % refers to the signal ratio;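 also: cells stimulated with 0.4 nM T3 agonist during compound exposure; series mostly up to about 77 µM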); conditions: TR-UAS-bla HEK293, beta-lactamase ratio, antagonist mode, 18 h
Method in brief: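 TR-UAS-bla GripTite HEK293 cells in 2% charcoal/dextran FBS medium; compounds 0.59 nM to 92 uM with T3 at 0.4nM final, 18 h at 37 C. Beta-lactamase read by CCF4 fluorescence (460/530 nm); Hill fits gave IC50 and efficacy.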

[16] = target: Voltage-gated inwardly rectifying potassium channel KCNH2 (Homo sapiens) (UniProt Q12809); assay: qHTS Assay for Small Molecule Inhibitors of the Human hERG Channel Activity (AID 588834; active = well fitted curve in the direction sought with a large enough effect; an effect the other way counts as inactive or inconclusive;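 also: lower thallium flux fluorescence means stronger hERG block; nearly all actives have a fitted effect of over 50% in size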; also: potency is read from the fitted curve at half-maximal effect)
Method in brief: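 Kinetic FDSS fluorescence; U2OS + hERG BacMam (~100 virus particles/cell); FluxOR Tl+ flux; ~10 min cpd; AC50 (Hill).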

[17] = target: Luciferin 4-monooxygenase (Photinus pyralis) (UniProt P08659); assay: Biochemical firefly luciferase enzyme assay for NPC (AID 624030; active = well fitted curve in the direction sought with a large enough effect; an effect the other way counts as inactive or inconclusive;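 also: purified P. pyralis luciferase at 10 nM with luciferin and ATP substrate; series mostly up to about 59 µM; nearly all actives have a fitted effect of over 70% in size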)
Method in brief: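 Purified P. pyralis luciferase at 10 nM in 50 mM Tris Acetate (final), luminescence read within 5 minutes of enzyme addition to compounds. Activity normalised to PTC124 versus DMSO; concentration-response curves classed by r2, magnitude and activity.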

[18] = S16 Schwann cell viability assay (CellTiter-Glo assay) (AID 624031; active = well fitted curve in the direction sought with a large enough effect; an effect the other way counts as inactive or inconclusive; also: potency is read from the fitted curve at half-maximal effect; nearly all actives have a fitted effect of over 70% in size)
Method in brief: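 Rat S16 Schwann cells without reporter constructs received compound or DMSO for 24 h at 37 °C under 5% CO2. Cellular ATP was then quantified by CellTiter-Glo luminescence, with vehicle wells defined as 0% activity and cell-free wells as reference.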

Chain of Bile acid receptor (Homo sapiens) (Q96RI1 whole entry, looked up): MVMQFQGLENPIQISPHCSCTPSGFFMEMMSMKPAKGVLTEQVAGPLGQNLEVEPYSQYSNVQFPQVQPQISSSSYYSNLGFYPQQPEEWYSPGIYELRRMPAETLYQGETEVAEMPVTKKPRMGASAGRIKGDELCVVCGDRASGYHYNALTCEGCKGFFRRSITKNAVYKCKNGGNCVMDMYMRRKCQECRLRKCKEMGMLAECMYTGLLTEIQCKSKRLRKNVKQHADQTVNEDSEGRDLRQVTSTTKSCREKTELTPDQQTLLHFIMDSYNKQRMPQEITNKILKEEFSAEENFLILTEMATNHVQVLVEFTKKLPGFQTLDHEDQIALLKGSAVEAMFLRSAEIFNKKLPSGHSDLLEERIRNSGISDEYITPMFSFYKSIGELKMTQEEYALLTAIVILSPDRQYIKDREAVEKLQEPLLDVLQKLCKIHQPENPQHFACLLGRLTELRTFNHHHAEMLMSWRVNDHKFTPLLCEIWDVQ
Chain of Luciferin 4-monooxygenase (Photinus pyralis) (P08659 whole entry, looked up): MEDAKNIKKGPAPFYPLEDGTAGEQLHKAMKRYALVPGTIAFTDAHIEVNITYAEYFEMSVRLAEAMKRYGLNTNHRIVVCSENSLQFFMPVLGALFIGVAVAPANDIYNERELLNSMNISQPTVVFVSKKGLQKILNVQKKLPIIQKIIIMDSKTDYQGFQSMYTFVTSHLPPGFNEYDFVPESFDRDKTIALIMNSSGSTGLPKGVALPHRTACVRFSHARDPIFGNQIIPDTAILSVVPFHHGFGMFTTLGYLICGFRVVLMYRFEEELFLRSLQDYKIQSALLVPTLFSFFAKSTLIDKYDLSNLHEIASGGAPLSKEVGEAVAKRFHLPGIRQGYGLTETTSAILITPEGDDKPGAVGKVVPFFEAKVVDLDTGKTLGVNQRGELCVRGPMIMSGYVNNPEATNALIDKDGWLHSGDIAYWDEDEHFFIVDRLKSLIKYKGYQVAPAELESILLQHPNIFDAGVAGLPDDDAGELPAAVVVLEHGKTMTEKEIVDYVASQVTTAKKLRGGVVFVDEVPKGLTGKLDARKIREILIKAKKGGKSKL
Chain of Peroxisome proliferator-activated receptor delta (Homo sapiens) (Q03181 whole entry, looked up): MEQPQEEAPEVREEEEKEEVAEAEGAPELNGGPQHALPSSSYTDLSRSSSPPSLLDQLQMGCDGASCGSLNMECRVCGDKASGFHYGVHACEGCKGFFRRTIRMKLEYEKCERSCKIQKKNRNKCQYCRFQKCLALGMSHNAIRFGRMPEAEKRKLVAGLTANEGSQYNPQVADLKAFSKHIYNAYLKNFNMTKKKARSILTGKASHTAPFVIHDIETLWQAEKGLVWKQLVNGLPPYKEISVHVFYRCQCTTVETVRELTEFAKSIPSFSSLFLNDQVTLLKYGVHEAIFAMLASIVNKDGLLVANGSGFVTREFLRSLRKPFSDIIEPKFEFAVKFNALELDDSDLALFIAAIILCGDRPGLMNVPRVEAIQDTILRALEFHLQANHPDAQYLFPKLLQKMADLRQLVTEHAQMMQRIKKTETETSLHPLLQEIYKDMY
Chain of Retinoic acid receptor RXR-alpha (Homo sapiens) (P19793 whole entry, looked up): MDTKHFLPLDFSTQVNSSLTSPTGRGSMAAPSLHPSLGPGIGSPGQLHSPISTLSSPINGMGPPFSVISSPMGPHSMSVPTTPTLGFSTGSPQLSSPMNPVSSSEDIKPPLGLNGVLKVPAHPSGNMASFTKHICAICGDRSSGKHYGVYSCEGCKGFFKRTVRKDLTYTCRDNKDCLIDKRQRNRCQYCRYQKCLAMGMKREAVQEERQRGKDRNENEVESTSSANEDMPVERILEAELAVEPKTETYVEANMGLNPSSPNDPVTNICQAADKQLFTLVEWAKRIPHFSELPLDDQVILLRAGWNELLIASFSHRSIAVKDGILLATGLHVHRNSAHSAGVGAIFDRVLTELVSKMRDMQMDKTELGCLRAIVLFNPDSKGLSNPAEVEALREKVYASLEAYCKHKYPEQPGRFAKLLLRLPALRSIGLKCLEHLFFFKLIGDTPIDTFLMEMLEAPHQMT
Chain of Peroxisome proliferator-activated receptor gamma (Homo sapiens) (P37231 whole entry, looked up): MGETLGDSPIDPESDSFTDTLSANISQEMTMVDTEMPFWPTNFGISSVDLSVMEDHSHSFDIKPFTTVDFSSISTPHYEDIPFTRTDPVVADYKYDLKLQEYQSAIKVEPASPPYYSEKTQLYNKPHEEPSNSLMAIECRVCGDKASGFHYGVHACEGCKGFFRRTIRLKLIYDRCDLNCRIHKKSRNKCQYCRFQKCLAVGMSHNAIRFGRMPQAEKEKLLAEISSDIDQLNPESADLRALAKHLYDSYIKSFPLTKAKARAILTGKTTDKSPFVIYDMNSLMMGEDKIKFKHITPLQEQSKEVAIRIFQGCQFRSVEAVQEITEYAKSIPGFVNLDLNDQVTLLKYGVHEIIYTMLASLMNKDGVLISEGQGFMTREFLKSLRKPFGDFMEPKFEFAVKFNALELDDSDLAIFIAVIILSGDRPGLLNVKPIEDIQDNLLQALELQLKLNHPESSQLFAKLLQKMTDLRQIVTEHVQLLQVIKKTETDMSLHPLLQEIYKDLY
Chain of Thyroid hormone receptor beta (Homo sapiens) (P10828 whole entry, looked up): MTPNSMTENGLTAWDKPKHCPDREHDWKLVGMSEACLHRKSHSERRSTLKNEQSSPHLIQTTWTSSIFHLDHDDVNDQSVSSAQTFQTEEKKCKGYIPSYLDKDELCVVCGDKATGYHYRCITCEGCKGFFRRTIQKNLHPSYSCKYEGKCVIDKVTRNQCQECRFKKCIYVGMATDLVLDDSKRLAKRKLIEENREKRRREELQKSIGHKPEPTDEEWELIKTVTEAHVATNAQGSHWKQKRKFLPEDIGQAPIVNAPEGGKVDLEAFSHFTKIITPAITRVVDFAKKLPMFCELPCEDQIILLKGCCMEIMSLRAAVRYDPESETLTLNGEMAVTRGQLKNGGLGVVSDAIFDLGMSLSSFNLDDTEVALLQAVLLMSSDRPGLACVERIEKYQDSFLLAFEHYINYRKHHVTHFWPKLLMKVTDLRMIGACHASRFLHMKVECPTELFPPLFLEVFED
Chain of Vitamin D3 receptor (Homo sapiens) (P11473 whole entry, looked up): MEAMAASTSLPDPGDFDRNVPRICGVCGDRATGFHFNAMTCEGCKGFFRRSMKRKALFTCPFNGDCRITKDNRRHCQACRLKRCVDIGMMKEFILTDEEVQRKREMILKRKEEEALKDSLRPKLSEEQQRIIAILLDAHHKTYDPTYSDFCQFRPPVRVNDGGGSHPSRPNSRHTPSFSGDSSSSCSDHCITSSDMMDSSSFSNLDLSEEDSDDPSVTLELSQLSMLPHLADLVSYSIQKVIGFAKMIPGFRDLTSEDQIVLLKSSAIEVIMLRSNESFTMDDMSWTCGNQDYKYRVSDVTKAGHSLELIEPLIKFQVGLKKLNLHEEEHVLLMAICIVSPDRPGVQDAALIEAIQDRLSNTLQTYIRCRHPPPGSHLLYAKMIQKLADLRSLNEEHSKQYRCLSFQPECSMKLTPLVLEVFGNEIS
Chain of Glucocorticoid receptor (Homo sapiens) (P04150 whole entry, looked up): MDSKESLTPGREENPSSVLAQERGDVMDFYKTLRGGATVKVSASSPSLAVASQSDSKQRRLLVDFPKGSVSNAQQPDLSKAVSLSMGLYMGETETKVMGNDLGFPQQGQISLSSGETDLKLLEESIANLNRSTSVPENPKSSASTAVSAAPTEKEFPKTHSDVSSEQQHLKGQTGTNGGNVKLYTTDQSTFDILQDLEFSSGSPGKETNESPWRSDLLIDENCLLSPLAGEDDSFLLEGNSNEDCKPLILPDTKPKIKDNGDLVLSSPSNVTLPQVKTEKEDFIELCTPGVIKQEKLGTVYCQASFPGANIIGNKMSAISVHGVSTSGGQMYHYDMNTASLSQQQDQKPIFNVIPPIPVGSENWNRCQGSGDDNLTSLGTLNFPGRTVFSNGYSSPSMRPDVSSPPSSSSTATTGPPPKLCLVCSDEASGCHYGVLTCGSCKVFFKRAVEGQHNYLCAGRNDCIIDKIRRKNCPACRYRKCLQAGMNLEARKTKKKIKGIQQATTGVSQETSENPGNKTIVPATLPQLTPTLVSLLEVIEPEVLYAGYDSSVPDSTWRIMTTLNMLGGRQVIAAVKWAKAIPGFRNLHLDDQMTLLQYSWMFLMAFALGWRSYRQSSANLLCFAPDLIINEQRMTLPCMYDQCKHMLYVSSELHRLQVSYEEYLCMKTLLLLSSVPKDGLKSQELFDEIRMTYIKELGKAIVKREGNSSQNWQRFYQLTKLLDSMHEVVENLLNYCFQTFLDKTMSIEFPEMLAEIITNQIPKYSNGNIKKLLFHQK

For `CCN(CC)CCOc1ccc(/C(=C(\Cl)c2ccccc2)c2ccccc2)cc1`, the outcome [1] was “inactive”, the activation [2] was 7.97% (inactive) and the outcome [3] was “inactive”. For the same molecule, the max response [4] was -2.07% and the Potency [5] was 39.8 µM (active).

In the case of `Cc1ccc(O)cc1`, the outcome [6] is reported as “inactive”, the activation [2] is reported as -6.73% (inactive) and the max response [7] is reported as -30.2%. The outcome [8] was “inactive”, the outcome [9] was “inactive” and the outcome [10] was “inactive”. The outcome [11] was “inactive”, the outcome [3] was “inactive” and the max response [12] was -3.32%. For the same molecule, the Potency [13] was “inactive”, the outcome [14] was “inactive” and the max response [4] was -4.07%. For the same molecule, the max response [5] was 9.57% (inactive), the activity change % (negative = inhibition) [15] was -4.08% (inactive) and the Potency [16] was “inactive”.

With `O=C1NC(c2cccc([N+](=O)[O-])c2)=CCN1c1ccccc1O` the Potency [16] was “inactive”.

In the case of `CCCCCCCCCCCCCCCC[n+]1ccccc1`, the activation [2] is reported as 4.95% (inactive), the max response [7] is reported as 21.5% and the outcome [8] is reported as “inactive”. For the same molecule, the outcome [9] was “inactive”, the outcome [3] was “inactive” and the max response [12] was 3.2%. The Potency [13] was “inactive”, the max response [4] was 11.3% and the max response [5] was -34.1% (inactive). The Potency [17] was “inactive” and the Potency [18] was 36.1 µM (active).

With `CCCCCCCCCCCC[N+](C)(C)Cc1ccccc1` the outcome [1] was “inactive”, the outcome [6] was “inactive” and the activation [2] was 1.25% (inactive). For the same molecule, the max response [7] was 29.6%, the outcome [8] was “inactive” and the outcome [9] was “inactive”. The outcome [10] was “inactive”, the outcome [11] was “inactive” and the outcome [3] was “inactive”. For the same molecule, the outcome [14] was “inactive”, the activity change % (negative = inhibition) [15] was -19.6% (inactive) and the Potency [17] was “inactive”.

For `Nc1ccc(O)cc1`, the outcome [6] was “inactive”, the activation [2] was 1.91% (inactive) and the outcome [10] was “inactive”. For the same molecule, the outcome [3] was “inactive”, the max response [12] was 21.6% and the Potency [13] was “inactive”. The max response [4] was -3.95%, the max response [5] was -4.53% (inactive) and the Potency [16] was “inactive”.

With `COc1cccc2c1[C@@H]1CN(CCCCn3c(=O)[nH]c4c(sc5ncc(-c6ccccc6)nc54)c3=O)C[C@@H]1CO2` the Potency [16] was 5.01 µM (active) and the Potency [17] was “inactive”.

With `O=[N+]([O-])c1ccc(-c2nc(-c3ccc(F)cc3)c(-c3ccncc3)[nH]2)cc1` the Potency [16] was 8.91 µM (active).

For `Oc1ccccc1`, the outcome [6] was “inactive”, the max response [7] was -6.84% and 11% and the outcome [8] was “inactive”. The outcome [9] was “inactive”, the max response [4] was -7.3% and -10.8% and -13% and the max response [5] was 17.6% (inactive) and -10.1% (inactive) and 2.32% (inactive). For the same molecule, the Potency [16] was “inactive” and the Potency [17] was “inactive”.

With `CC(=O)OC/C=C(C)/C=C/C=C(C)/C=C/C1=C(C)CCCC1(C)C` the max response [7] was 34.7%, the outcome [8] was “inactive” and the outcome [9] was “inactive”. The outcome [11] was “inactive”, the outcome [3] was “inactive” and the outcome [14] was “inactive”. The max response [4] was 10.5%, the max response [5] was 0.429% (inactive) and the activity change % (negative = inhibition) [15] was 1.82% (inactive). For the same molecule, the Potency [16] was “inactive” and the Potency [17] was “inactive”.

In the case of `Cn1cnc2c(NCc3ccccc3)nc(NCCO)nc21`, the Potency [16] is reported as “inactive”.

With `CN1C(=O)c2ccccc2C1=O` the activation [2] was -9.8% (inactive), the max response [7] was -32.8% and the outcome [8] was “inactive”. The outcome [9] was “inactive”, the outcome [10] was “inactive” and the outcome [11] was “inactive”. The outcome [3] was “inactive”, the max response [12] was -17.2% and the Potency [13] was “inactive”. The outcome [14] was “inactive”, the activity change % (negative = inhibition) [15] was -4.79% (inactive) and the Potency [17] was “inactive”.
